Measurements taken from PubChem BioAssay AID1210 (NMMLSC, 2008).
The source made the active and inactive calls.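 How the source made its calls: active means blocks over 70% of labeled estradiol binding at 10 µM, or over a set limit at 100 nM; inactive means the rest.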

The compounds below were run against Estrogen receptor beta (Homo sapiens) (UniProt Q92731) (assay: ERbeta ligand binders by competition, primary screen, cell-based, Cos7 ERbeta-GFP, flow cytometry (AID 1210;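 further: 0% = DMSO vehicle wells and 100% = complete loss of labeled estradiol signal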)). Conditions: fluorescent estrogen binding, at 10 µM, stronger effect = higher value.
Estrogen receptor beta (Homo sapiens), sequence (Q92731 whole entry, looked up): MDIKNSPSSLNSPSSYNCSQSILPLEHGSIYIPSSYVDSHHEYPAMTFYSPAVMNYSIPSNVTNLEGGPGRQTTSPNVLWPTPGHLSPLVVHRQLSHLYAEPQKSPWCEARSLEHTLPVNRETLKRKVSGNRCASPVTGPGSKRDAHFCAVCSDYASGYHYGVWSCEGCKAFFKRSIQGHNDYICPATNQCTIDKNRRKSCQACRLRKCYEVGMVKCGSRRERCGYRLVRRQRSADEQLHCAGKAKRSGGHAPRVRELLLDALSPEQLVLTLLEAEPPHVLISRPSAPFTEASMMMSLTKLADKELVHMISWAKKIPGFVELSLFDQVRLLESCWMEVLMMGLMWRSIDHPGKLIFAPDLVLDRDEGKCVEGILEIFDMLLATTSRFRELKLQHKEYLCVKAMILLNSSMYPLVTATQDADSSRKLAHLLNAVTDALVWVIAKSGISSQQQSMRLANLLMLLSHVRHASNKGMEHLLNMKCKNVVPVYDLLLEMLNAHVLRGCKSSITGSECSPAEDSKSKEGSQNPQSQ
In the case of `Cc1cc(-c2nn3c(-c4ccccc4)nnc3s2)c2ccccc2n1`, the inhibition is reported as 71% (active). `NS(=O)(=O)c1ccc2c(c1)C1C=CCC1C(C1CC=CCC1)N2` (stereo unspecified) was tested, and the inhibition was 14% (inactive). `O=C(Nc1cccc(-c2cnc3ccccc3n2)c1)c1cccc(NC(=O)c2ccco2)c1` was tested, and the inhibition was 58% (inactive). In the case of `COC(=O)c1[nH]c2ccc(C)cc2c1NC(=O)CN1CCCc2ccccc21`, the inhibition is reported as 56% (inactive). With `COc1ccc(N2Cc3cccc(C(=O)O)c3C2=O)cc1` the inhibition was 42% (inactive). For `O=S(=O)(NCc1csc(-c2cccnc2)n1)c1cccs1`, the inhibition was 34% (inactive). `CC1(C)CCCN(C(=O)c2coc(=O)c(Br)c2)C1` was tested, and the inhibition was 49% (inactive). `O=c1cc(CSc2nnnn2-c2ccccc2)nc(Nc2ccc(F)cc2)[nH]1` was tested, and the inhibition was 0% (inactive). In the case of `Oc1ccc(C2=Nn3c(nnc3-c3ccco3)SC2)cc1O`, the inhibition is reported as 32% (inactive). With `C[C@]12CC[C@@H]3c4ccc(O[C@@H]5O[C@H](C(=O)O)[C@@H](O)[C@H](O)[C@H]5O)cc4CC[C@H]3[C@@H]1C[C@@H](O)[C@@H]2O` the inhibition was 52% (inactive). In the case of `O=C(CCCn1c(=S)[nH]c2cc3c(cc2c1=O)OCO3)N1CCN(c2ccc(Cl)cc2)CC1`, the inhibition is reported as 0% (inactive). In the case of `COc1ccc(-c2cn3c(C)c(C(=O)Nc4ccncc4)sc3n2)cc1`, the inhibition is reported as 60% (inactive). `CC1(N2CCOCC2)CC2(O)C(=[N+]1[O-])CCc1nonc12` (stereo unspecified) was tested, and the inhibition was 49% (inactive). For `Cn1c(-c2ccc3nc(N)sc3c2)nc2cc(N)ccc21`, the inhibition was 68% (inactive). For `O=C(Nc1cccc(-c2cn3cccnc3n2)c1)c1ccc2c(c1)OCO2`, the inhibition was 26% (inactive). For `COc1ccc(C2Nc3ccccc3C(=O)N2c2ccc(C)cc2)cc1Cn1cc([N+](=O)[O-])cn1` (stereo unspecified), the inhibition was 20% (inactive). With `COc1ccc(C2CC(c3ccccc3)=NN2C(=O)CSc2nccc(=O)[nH]2)cc1` (stereo unspecified) the inhibition was 33% (inactive). `NNc1nc2sc3c(c2c(=O)[nH]1)CCc1ccccc1-3` was tested, and the inhibition was 23% (inactive). With `O=c1cc(-c2ccco2)oc2c1ccc1ccccc12` the inhibition was 49% (inactive). In the case of `CN1C(=O)CC(C(=O)O)SC1=Nc1cc(Cl)c(O)c(Cl)c1` (stereo unspecified), the inhibition is reported as 48% (inactive). For `O=C(COC(=O)CN1C(=O)c2ccccc2C1=O)Nc1ncc(Cl)cc1Cl`, the inhibition was 33% (inactive). In the case of `COc1ccc2c(c1)c1nc3ccccc3nc1n2CCCN1C(=O)c2ccccc2C1=O`, the inhibition is reported as 49% (inactive). In the case of `Cn1nnnc1SCC(=O)Nc1nc(-c2ccccc2)c(-c2ccccc2)o1`, the inhibition is reported as 39% (inactive). `O=C(Cn1ncc2c(=O)oc3ccccc3c21)Nc1nc2ccccc2s1` was tested, and the inhibition was 35% (inactive). With `COc1cc2c3c(c1)/C(=C1/SC(NC(C)=O)=NC1=O)C(=O)N3C(C)(C)C=C2C` the inhibition was 37% (inactive). `Cc1ccc(NC(=O)CSc2nc3ccccc3c3nc4ccccc4n23)cc1` was tested, and the inhibition was 59% (inactive). For `CCCCCc1nnc(NC(=O)Cc2cccs2)s1`, the inhibition was 18% (inactive). For `CCOC(=O)c1c(/N=C/c2ccc(O)cc2O)sc2c1CCC2`, the inhibition was 33% (inactive). In the case of `Cc1ccccc1CSCC(=O)NC(=O)NCc1ccco1`, the inhibition is reported as 27% (inactive). With `CCOC(=O)c1sc(NC(=O)c2ccc3ncsc3c2)nc1C` the inhibition was 21% (inactive). For `O=C(CSc1nc2scc(-c3ccco3)c2c(=O)n1-c1ccccc1)NCC1CCCO1` (stereo unspecified), the inhibition was 55% (inactive). With `C=CCn1c(COc2ccccc2F)nnc1SCC(=O)NC(=O)NCc1ccco1` the inhibition was 24% (inactive). For `Brc1cc2c(cc1C1Nc3ccccc3C3C=CCC31)OCO2` (stereo unspecified), the inhibition was 20% (inactive). In the case of `COc1cc(C2CC(=O)c3c(ccc4ccccc34)N2)ccc1O` (stereo unspecified), the inhibition is reported as 47% (inactive). In the case of `CCCCn1c(NC(=O)CC)c(C#N)c2nc3ccccc3nc21`, the inhibition is reported as 47% (inactive). `O=C1C(c2ccnc3ccccc23)=C(O)c2ccccc21` was tested, and the inhibition was 60% (inactive). `Cc1ccc(-n2c(SCC(=O)NNC(=S)Nc3ccccc3)nc3ccccc3c2=O)cc1` was tested, and the inhibition was 34% (inactive). In the case of `CCN(CC)CCCNC(=O)c1nn(-c2ccccc2OC)c(=O)c2ccccc12`, the inhibition is reported as 40% (inactive).

Same assay, conditions: fluorescent estrogen binding, ligand binding inhibition, at 0.1 µM, stronger effect = higher value
In the case of `Cc1cc(-c2nn3c(-c4ccccc4)nnc3s2)c2ccccc2n1`, the inhibition is reported as 45%. `NS(=O)(=O)c1ccc2c(c1)C1C=CCC1C(C1CC=CCC1)N2` (stereo unspecified) showed an inhibition of 2%. For `O=C(Nc1cccc(-c2cnc3ccccc3n2)c1)c1cccc(NC(=O)c2ccco2)c1`, the inhibition was 43%. In the case of `COC(=O)c1[nH]c2ccc(C)cc2c1NC(=O)CN1CCCc2ccccc21`, the inhibition is reported as 26%. Compound `COc1ccc(N2Cc3cccc(C(=O)O)c3C2=O)cc1` has an inhibition of 32%. Work on `O=S(=O)(NCc1csc(-c2cccnc2)n1)c1cccs1` yielded an inhibition of 21%. Compound `CC1(C)CCCN(C(=O)c2coc(=O)c(Br)c2)C1` has an inhibition of 18%. `O=c1cc(CSc2nnnn2-c2ccccc2)nc(Nc2ccc(F)cc2)[nH]1` gave an inhibition of 25%. Work on `Oc1ccc(C2=Nn3c(nnc3-c3ccco3)SC2)cc1O` yielded an inhibition of 1%. `C[C@]12CC[C@@H]3c4ccc(O[C@@H]5O[C@H](C(=O)O)[C@@H](O)[C@H](O)[C@H]5O)cc4CC[C@H]3[C@@H]1C[C@@H](O)[C@@H]2O` showed an inhibition of 15%. Work on `O=C(CCCn1c(=S)[nH]c2cc3c(cc2c1=O)OCO3)N1CCN(c2ccc(Cl)cc2)CC1` yielded an inhibition of 56%. `COc1ccc(-c2cn3c(C)c(C(=O)Nc4ccncc4)sc3n2)cc1` gave an inhibition of 19%. For `CC1(N2CCOCC2)CC2(O)C(=[N+]1[O-])CCc1nonc12` (stereo unspecified), the inhibition was 62%. In the case of `Cn1c(-c2ccc3nc(N)sc3c2)nc2cc(N)ccc21`, the inhibition is reported as 17%. Compound `O=C(Nc1cccc(-c2cn3cccnc3n2)c1)c1ccc2c(c1)OCO2` has an inhibition of 48%. For `COc1ccc(C2Nc3ccccc3C(=O)N2c2ccc(C)cc2)cc1Cn1cc([N+](=O)[O-])cn1` (stereo unspecified), the inhibition was 2%. Compound `COc1ccc(C2CC(c3ccccc3)=NN2C(=O)CSc2nccc(=O)[nH]2)cc1` (stereo unspecified) has an inhibition of 37%. Compound `NNc1nc2sc3c(c2c(=O)[nH]1)CCc1ccccc1-3` has an inhibition of 37%. `O=c1cc(-c2ccco2)oc2c1ccc1ccccc12` gave an inhibition of 22%. With `CN1C(=O)CC(C(=O)O)SC1=Nc1cc(Cl)c(O)c(Cl)c1` (stereo unspecified) the inhibition was 14%. With `O=C(COC(=O)CN1C(=O)c2ccccc2C1=O)Nc1ncc(Cl)cc1Cl` the inhibition was 16%. Compound `COc1ccc2c(c1)c1nc3ccccc3nc1n2CCCN1C(=O)c2ccccc2C1=O` has an inhibition of 18%. Compound `Cn1nnnc1SCC(=O)Nc1nc(-c2ccccc2)c(-c2ccccc2)o1` has an inhibition of 32%. Work on `O=C(Cn1ncc2c(=O)oc3ccccc3c21)Nc1nc2ccccc2s1` yielded an inhibition of 7%. `COc1cc2c3c(c1)/C(=C1/SC(NC(C)=O)=NC1=O)C(=O)N3C(C)(C)C=C2C` gave an inhibition of 4%. With `Cc1ccc(NC(=O)CSc2nc3ccccc3c3nc4ccccc4n23)cc1` the inhibition was 7%. `CCCCCc1nnc(NC(=O)Cc2cccs2)s1` gave an inhibition of 5%. In the case of `CCOC(=O)c1c(/N=C/c2ccc(O)cc2O)sc2c1CCC2`, the inhibition is reported as 22%. `Cc1ccccc1CSCC(=O)NC(=O)NCc1ccco1` gave an inhibition of 35%. Work on `CCOC(=O)c1sc(NC(=O)c2ccc3ncsc3c2)nc1C` yielded an inhibition of 24%. `O=C(CSc1nc2scc(-c3ccco3)c2c(=O)n1-c1ccccc1)NCC1CCCO1` (stereo unspecified) gave an inhibition of 50%. In the case of `C=CCn1c(COc2ccccc2F)nnc1SCC(=O)NC(=O)NCc1ccco1`, the inhibition is reported as 2%. In the case of `Brc1cc2c(cc1C1Nc3ccccc3C3C=CCC31)OCO2` (stereo unspecified), the inhibition is reported as 25%. With `COc1cc(C2CC(=O)c3c(ccc4ccccc34)N2)ccc1O` (stereo unspecified) the inhibition was 14%. `CCCCn1c(NC(=O)CC)c(C#N)c2nc3ccccc3nc21` gave an inhibition of 17%. Compound `O=C1C(c2ccnc3ccccc23)=C(O)c2ccccc21` has an inhibition of 18%. `Cc1ccc(-n2c(SCC(=O)NNC(=S)Nc3ccccc3)nc3ccccc3c2=O)cc1` showed an inhibition of 4%. For `CCN(CC)CCCNC(=O)c1nn(-c2ccccc2OC)c(=O)c2ccccc12`, the inhibition was 19%.
